From PubChem BioAssay
For some of these results: Entries with a potency or affinity are not part of this list. Active and inactive are the calls of the source. Unless noted, how the calls were made is not given here.

Experiments:
[1] = antimalarial activity against Dd2 strain (AID 2302;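 active means growth inhibition above 50% at the single 2 µM test dose, taken to imply half-maximal potency below 2 µM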;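 further: 0% = DMSO untreated growth and 100% = chloroquine plus artemisinin killed control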); details: P. falciparum Dd2 in RBCs, LDH growth readout, 72 h; at 2 µM; stronger effect = higher value
[2] = HepG2 cytotoxicity, primary screen, cytotoxicity control for P. falciparum antimalarial project, cell-based, ATP luminescence (AID 2303;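 active means inhibition above 50%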;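 further: 0% = DMSO wells and 100% = digitonin-killed cells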); details: HepG2 viability, 24-48 h, at 10 µM, stronger effect = higher value
[3] = biological target: L-lactate dehydrogenase (Plasmodium falciparum (isolate CDC / Honduras)) (UniProt Q27743); assay: PfLDH activity inhibition – cell lysate, 3D7 strain, counter-screen for P. falciparum growth inhibition project (AID 2304);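 further: 0% = vehicle and 100% = reference inhibitor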; details: P. falciparum 3D7 crude extract, LDH APAD/NBT absorbance; at 2 µM; stronger effect = higher value
[4] = inhibition of 3D7 malaria parasite growth – strain 3D7 (AID 2306);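 further: 0% = DMSO wells and 100% = chloroquine plus artemisinin control wells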; details: P. falciparum 3D7 erythrocytic growth, LDH absorbance, 72 h; at 2 µM; stronger effect = higher value
[5] = biological target: Calcium-dependent protein kinase 1 (Plasmodium falciparum (isolate 3D7)) (UniProt P62344); assay: PfCDPK1 kinase inhibitors, biochemical, TCAMS library (AID 1159585; cut-off not given, nearly all actives have IC50 up to about 0.98 µM;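 further: inhibitors leave more ATP so luminescence rises with inhibition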); details: recombinant PfCDPK1, Kinase-Glo ATP depletion luminescence
[6] = biological target: Plasmodium falciparum protein kinase 6 (PK6, PF3D7_1337100) (UniProt Q8IDW1); assay: PfPK6 kinase inhibitors, biochemical, TCAMS library (AID 1159586); details: recombinant PfPK6, Kinase-Glo ATP depletion luminescence
[7] = biological target: Protein kinase 7 (PK7), Plasmodium falciparum 3D7 (PF3D7_0213400) (UniProt Q7YTF7); assay: inhibition of Plasmodium PK7 catalytic activity – biochemical, TCAMS antimalarial set, Kinase-Glo luminescence (AID 1159587); details: recombinant PfPK7, Kinase-Glo ATP depletion luminescence
[8] = biological target: Calcium-dependent protein kinase 4 (Plasmodium falciparum (isolate 3D7)) (UniProt Q8IBS5); assay: PfCDPK4 kinase inhibitors, biochemical, TCAMS library (AID 1159588; cut-off not given, nearly all actives have IC50 up to about 0.91 µM); details: recombinant PfCDPK4, Kinase-Glo ATP depletion luminescence
Calcium-dependent protein kinase 4 (Plasmodium falciparum (isolate 3D7)), sequence (Q8IBS5 whole entry, looked up): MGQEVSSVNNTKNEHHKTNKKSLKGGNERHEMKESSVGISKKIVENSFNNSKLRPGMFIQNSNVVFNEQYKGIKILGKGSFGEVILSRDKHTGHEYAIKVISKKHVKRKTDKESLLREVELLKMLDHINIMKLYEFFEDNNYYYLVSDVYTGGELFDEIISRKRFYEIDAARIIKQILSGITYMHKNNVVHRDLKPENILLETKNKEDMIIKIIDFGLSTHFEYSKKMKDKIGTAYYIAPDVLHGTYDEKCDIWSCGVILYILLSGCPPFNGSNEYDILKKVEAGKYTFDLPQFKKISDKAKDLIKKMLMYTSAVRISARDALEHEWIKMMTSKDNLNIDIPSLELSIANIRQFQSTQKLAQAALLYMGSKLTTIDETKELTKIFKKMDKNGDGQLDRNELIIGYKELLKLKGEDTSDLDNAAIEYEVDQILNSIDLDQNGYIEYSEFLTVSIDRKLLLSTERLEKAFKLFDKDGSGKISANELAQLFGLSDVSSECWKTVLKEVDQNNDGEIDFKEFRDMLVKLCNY

Calcium-dependent protein kinase 1 (Plasmodium falciparum (isolate 3D7)), sequence (P62344 whole entry, looked up): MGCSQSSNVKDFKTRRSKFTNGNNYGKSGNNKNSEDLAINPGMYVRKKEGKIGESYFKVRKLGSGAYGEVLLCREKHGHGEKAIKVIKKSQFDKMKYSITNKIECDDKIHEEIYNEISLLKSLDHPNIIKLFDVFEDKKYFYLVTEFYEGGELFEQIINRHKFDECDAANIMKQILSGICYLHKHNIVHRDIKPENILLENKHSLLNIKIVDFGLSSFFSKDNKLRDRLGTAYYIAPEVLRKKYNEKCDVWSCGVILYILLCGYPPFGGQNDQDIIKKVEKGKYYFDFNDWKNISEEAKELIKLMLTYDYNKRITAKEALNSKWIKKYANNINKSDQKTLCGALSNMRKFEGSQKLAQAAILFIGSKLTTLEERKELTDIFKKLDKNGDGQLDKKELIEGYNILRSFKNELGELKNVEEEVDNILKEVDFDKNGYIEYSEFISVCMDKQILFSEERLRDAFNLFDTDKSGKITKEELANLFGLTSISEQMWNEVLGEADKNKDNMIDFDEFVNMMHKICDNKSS
Plasmodium falciparum protein kinase 6 (PK6, PF3D7_1337100), sequence (Q8IDW1 1-305): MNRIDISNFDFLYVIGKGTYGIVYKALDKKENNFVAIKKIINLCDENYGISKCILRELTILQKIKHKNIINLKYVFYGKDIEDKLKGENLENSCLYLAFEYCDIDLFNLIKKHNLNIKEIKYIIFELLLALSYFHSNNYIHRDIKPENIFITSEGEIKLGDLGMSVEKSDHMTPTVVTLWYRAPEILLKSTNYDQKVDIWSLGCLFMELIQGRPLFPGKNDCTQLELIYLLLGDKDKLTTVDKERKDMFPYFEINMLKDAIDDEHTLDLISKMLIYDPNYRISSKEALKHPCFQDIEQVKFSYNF
Protein kinase 7 (PK7), Plasmodium falciparum 3D7 (PF3D7_0213400), sequence (Q7YTF7 1-343): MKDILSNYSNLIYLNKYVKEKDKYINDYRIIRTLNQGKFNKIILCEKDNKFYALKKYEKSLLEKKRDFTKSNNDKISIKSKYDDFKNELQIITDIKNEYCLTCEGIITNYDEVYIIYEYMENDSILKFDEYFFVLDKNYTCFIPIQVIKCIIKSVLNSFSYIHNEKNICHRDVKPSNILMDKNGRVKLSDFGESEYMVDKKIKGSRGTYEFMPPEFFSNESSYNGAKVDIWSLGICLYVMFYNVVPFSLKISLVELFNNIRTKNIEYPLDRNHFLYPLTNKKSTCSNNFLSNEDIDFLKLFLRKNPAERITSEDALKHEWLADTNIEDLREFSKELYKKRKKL
L-lactate dehydrogenase (Plasmodium falciparum (isolate CDC / Honduras)), sequence (Q27743 whole entry, looked up): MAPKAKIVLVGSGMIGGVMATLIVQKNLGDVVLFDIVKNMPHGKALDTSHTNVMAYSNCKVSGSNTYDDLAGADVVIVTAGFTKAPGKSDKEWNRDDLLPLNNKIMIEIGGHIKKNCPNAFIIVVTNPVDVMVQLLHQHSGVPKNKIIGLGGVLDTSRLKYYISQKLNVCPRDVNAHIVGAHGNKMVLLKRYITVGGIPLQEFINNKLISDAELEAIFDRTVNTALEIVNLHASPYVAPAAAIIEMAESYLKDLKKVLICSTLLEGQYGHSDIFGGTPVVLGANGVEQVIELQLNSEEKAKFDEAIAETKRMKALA

CN(C)c1ccc(CN2CCC(CNC(=O)c3cc(-c4ccccc4F)cs3)C2)cc1 (stereo not drawn)
active: growth inhibition [4] 101%
inactive: growth inhibition [1] 33% | inhibition [2] 35% | inhibition [3] 2% | outcome [5] | outcome [6] | outcome [7] | outcome [8]

COc1ccc2nccc([C@@H](O)CN3CCC(NCc4ccc5c(c4)NC(=O)C(C)(C)O5)CC3)c2c1
active: growth inhibition [1] 70% | growth inhibition [4] 100%
inactive: inhibition [2] 6% | inhibition [3] 3% | outcome [5] | outcome [6] | outcome [7] | outcome [8]

CC1(CCCCN2CCC(Cc3ccccc3)CC2)C(=O)Nc2ccccc21 (stereo not drawn)
inactive: growth inhibition [1] 28% | inhibition [3] -8% | outcome [5] | outcome [6] | outcome [7] | outcome [8]
active: inhibition [2] 66% | growth inhibition [4] 100%

Cc1c(Br)cc2[nH]c(-c3ccc(C(=O)NC4CCN(Cc5ccccc5)CC4)cc3)nc2c1C
active: growth inhibition [1] 98% | growth inhibition [4] 102%
inactive: inhibition [2] 4% | inhibition [3] 1% | outcome [5] | outcome [6] | outcome [7] | outcome [8]

CCNc1cc(C(=O)N[C@@H](Cc2ccccc2)[C@H](O)CNC(C)(C)Cc2ccccc2)cc(N2CCCC2=O)c1
inactive: inhibition [2] 1% | inhibition [3] 3% | outcome [5] | outcome [6] | outcome [7] | outcome [8]
active: growth inhibition [1] 78% | growth inhibition [4] 99%

COc1ccc(Cn2c(Nc3cccc(C(F)(F)F)c3)nc3ccc(C(=O)NCCN4CCCC4)cc32)cc1Cl
inactive: growth inhibition [1] 6% | inhibition [2] 14% | inhibition [3] 2% | outcome [5] | outcome [6] | outcome [7] | outcome [8]
active: growth inhibition [4] 100%

CCCN1CCC=C(c2cccc(Nc3nccc(Nc4cc(OC)ccc4C)n3)c2)C1
active: growth inhibition [4] 88%
inactive: growth inhibition [1] 35% | inhibition [2] 15% | inhibition [3] -1% | outcome [5] | outcome [6] | outcome [7] | outcome [8]

CCOc1ccc(CCC(=O)O)cc1OCC
inactive: growth inhibition [1] -3% | inhibition [3] 6% | outcome [5] | outcome [6] | outcome [7] | outcome [8]
active: inhibition [2] 60% | growth inhibition [4] 94%

Cc1ccc(CCOCCCCCNCC(O)c2cc(Cl)c(N)c(Cl)c2)cc1 (stereo not drawn)
inactive: inhibition [2] 10% | inhibition [3] -1% | outcome [5] | outcome [6] | outcome [7] | outcome [8]
active: growth inhibition [1] 98% | growth inhibition [4] 99%

CC(Oc1cccc(Cl)c1)C(=O)N1CCc2ccccc21 (stereo not drawn)
active: growth inhibition [1] 77% | growth inhibition [4] 94%
inactive: inhibition [2] 4% | inhibition [3] -1% | outcome [5] | outcome [6] | outcome [7] | outcome [8]

COc1ccc(-c2cnc3ccc(NCc4ccc(F)cc4)nn23)cc1OC
active: growth inhibition [1] 99% | growth inhibition [4] 97%
inactive: inhibition [2] 35% | inhibition [3] -2% | outcome [5] | outcome [6] | outcome [7] | outcome [8]

O=C(Nc1ccc(-c2cccc(-c3nc4ccccc4[nH]3)c2)cc1)Nc1ccsc1
inactive: inhibition [3] -7% | outcome [5] | outcome [6] | outcome [7] | outcome [8]
active: growth inhibition [1] 90% | inhibition [2] 56% | growth inhibition [4] 101%

CCCN(C(=O)c1ccccc1C)c1nnc(-c2cccc(C)c2)s1
inactive: inhibition [2] 8% | inhibition [3] -4% | outcome [5] | outcome [6] | outcome [7] | outcome [8]
active: growth inhibition [1] 67% | growth inhibition [4] 91%

CCCCC(CC)CN1C(=O)C(c2ccccc2)(c2ccccc2)N=C1N (stereo not drawn)
inactive: inhibition [2] 32% | inhibition [3] 4% | outcome [5] | outcome [6] | outcome [7] | outcome [8]
active: growth inhibition [1] 98% | growth inhibition [4] 94%

Cc1ccc2nc(-c3ccc(C=CC(=O)NC4CCN(Cc5ccccc5)CC4)cc3)[nH]c2c1
inactive: inhibition [2] 9% | inhibition [3] -1% | outcome [5] | outcome [6] | outcome [7] | outcome [8]
active: growth inhibition [1] 92% | growth inhibition [4] 101%

Cc1cc(N)c2cc(NC(=O)c3cc4ccccc4s3)ccc2n1
inactive: inhibition [3] 2% | outcome [5] | outcome [6] | outcome [7] | outcome [8]
active: growth inhibition [1] 99% | inhibition [2] 100% | growth inhibition [4] 101%

O=S(=O)(NCCN1CCCC1)c1cccc(-c2ccc(CNCc3ccc(F)cc3)cc2)c1
inactive: growth inhibition [1] 41% | inhibition [2] 38% | inhibition [3] 6% | outcome [5] | outcome [6] | outcome [7] | outcome [8]
active: growth inhibition [4] 104%

O=C1OC2(CCN(C(=O)c3ccc(-n4cnnn4)cc3)CC2)CN1Cc1ccc(Cl)c(Cl)c1
inactive: inhibition [2] 11% | inhibition [3] -7% | outcome [5] | outcome [6] | outcome [7] | outcome [8]
active: growth inhibition [1] 70% | growth inhibition [4] 97%

Cc1[nH]c(C)c(Cc2ccc(Oc3ccc(OC(F)(F)F)cc3)cc2)c(=O)c1Br
active: growth inhibition [1] 87% | growth inhibition [4] 96%
inactive: inhibition [2] 29% | inhibition [3] -1% | outcome [5] | outcome [6] | outcome [7] | outcome [8]

Fc1cccc(COc2ccc(-n3ccc4c(NCCCn5ccnc5)ncnc43)cc2Cl)n1
active: growth inhibition [4] 87%
inactive: growth inhibition [1] 29% | inhibition [2] 14% | inhibition [3] -2% | outcome [5] | outcome [6] | outcome [7] | outcome [8]

O=C(NC1CCCCC1)C1CCCN(C(=O)c2ccc(O)c(-c3ccc(Cl)c(Cl)c3)c2)C1 (stereo not drawn)
active: growth inhibition [4] 89%
inactive: growth inhibition [1] 42% | inhibition [2] 22% | inhibition [3] 0% | outcome [5] | outcome [6] | outcome [7] | outcome [8]

COc1ccc(-c2ccc(CNC(=O)c3ccc(C#N)cc3)c(F)c2)cc1CN1CCCN(C)CC1
active: growth inhibition [4] 90%
inactive: growth inhibition [1] 1% | inhibition [2] 6% | inhibition [3] -10% | outcome [5] | outcome [6] | outcome [7] | outcome [8]

CCC1(C)N=C(N)N=C(N)N1c1ccc(Cl)cc1 (stereo not drawn)
inactive: growth inhibition [1] -1% | inhibition [2] 7% | inhibition [3] -3% | outcome [5] | outcome [6] | outcome [7] | outcome [8]
active: growth inhibition [4] 95%

Nc1ncc(-c2ccc(NC(=O)Nc3cc(C(F)(F)F)ccc3F)cc2)c(N)n1
active: inhibition [2] 96% | growth inhibition [4] 99%
inactive: growth inhibition [1] 21% | inhibition [3] -5% | outcome [5] | outcome [6] | outcome [7] | outcome [8]

COCCN1CCC(CN(C)CC(C)(C)c2nc(-c3ccc(Cl)c(O)c3)c(-c3ccncc3)[nH]2)CC1
inactive: growth inhibition [1] 10% | inhibition [2] -8% | inhibition [3] -2% | outcome [5] | outcome [6] | outcome [7] | outcome [8]
active: growth inhibition [4] 94%

CCc1ccc(S(=O)(=O)Nc2cccc(CCN3CCC(N4CCCCC4)CC3)c2)cc1
active: growth inhibition [4] 101%
inactive: growth inhibition [1] 20% | inhibition [2] 21% | inhibition [3] -4% | outcome [5] | outcome [6] | outcome [7] | outcome [8]

N#Cc1ccc2c(c1)CCN(CCC1CCC(Nc3ncnc4ccccc34)CC1)C2 (stereo not drawn)
active: growth inhibition [1] 96% | inhibition [2] 65% | growth inhibition [4] 101%
inactive: inhibition [3] -4% | outcome [5] | outcome [6] | outcome [7] | outcome [8]

O=C(NCc1ccc(Cl)c(Cl)c1)c1ccc(C2CCN(Cc3ccc4nc[nH]c4c3)CC2)cc1
inactive: growth inhibition [1] 31% | inhibition [2] 1% | inhibition [3] -1% | outcome [5] | outcome [6] | outcome [7] | outcome [8]
active: growth inhibition [4] 100%

Cc1cc(-c2cccc3c(NC(=O)N4CCc5cc6nccc(N7CCN8CCC[C@H]8C7)c6cc54)cccc23)cc(C)n1
active: growth inhibition [1] 100% | growth inhibition [4] 101%
inactive: inhibition [2] 12% | inhibition [3] 6% | outcome [5] | outcome [6] | outcome [7] | outcome [8]

COc1cccc(C(=O)Nc2ccc(Nc3nc(C)cc(N(C)C)n3)cc2)c1
inactive: growth inhibition [1] 33% | inhibition [2] 1% | inhibition [3] -2% | outcome [5] | outcome [6] | outcome [7] | outcome [8]
active: growth inhibition [4] 92%

COc1ccc2nc(Nc3nc(-c4ccccn4)cs3)sc2c1
inactive: inhibition [2] 40% | inhibition [3] 4% | outcome [5] | outcome [6] | outcome [7] | outcome [8]
active: growth inhibition [1] 94% | growth inhibition [4] 93%

NC(=NCc1ccccc1)Nc1cccc(Cc2ccccc2)n1
active: growth inhibition [1] 52% | inhibition [2] 57% | growth inhibition [4] 85%
inactive: inhibition [3] 0% | outcome [5] | outcome [6] | outcome [7] | outcome [8]

O=C(OCC1CCN(Cc2ccccc2)C1)c1ccc(Cl)cc1 (stereo not drawn)
active: growth inhibition [4] 100%
inactive: growth inhibition [1] 4% | inhibition [2] -3% | inhibition [3] 3% | outcome [5] | outcome [6] | outcome [7] | outcome [8]

NC1=NC(CCc2ccccc2)N(c2ccc(Cl)cc2)C(N)=N1 (stereo not drawn)
active: growth inhibition [4] 94%
inactive: growth inhibition [1] 20% | inhibition [2] 2% | inhibition [3] -5% | outcome [5] | outcome [6] | outcome [7] | outcome [8]

CN(C)Cc1cccc(-c2ccc(Nc3nccc(NCC(O)c4ccccc4)n3)cc2)c1 (stereo not drawn)
inactive: inhibition [3] 1% | outcome [5] | outcome [6] | outcome [7] | outcome [8]
active: growth inhibition [1] 77% | inhibition [2] 75% | growth inhibition [4] 100%

c1ccc(-c2nc(NC3CCCCC3)cc(C3CC3)n2)nc1
active: growth inhibition [1] 76% | growth inhibition [4] 97%
inactive: inhibition [2] 35% | inhibition [3] 2% | outcome [5] | outcome [6] | outcome [7] | outcome [8]

O=C(N[C@H]1CCN(Cc2ccc(OCCCN3CCCCC3)cc2)C1)c1ccc2ccccc2c1
inactive: growth inhibition [1] 32% | inhibition [2] 8% | inhibition [3] 5% | outcome [5] | outcome [6] | outcome [7] | outcome [8]
active: growth inhibition [4] 97%

CCOc1cc2c(cc1OCC)C(c1ccc(O)c(Cl)c1)NCC2 (stereo not drawn)
inactive: inhibition [2] 6% | inhibition [3] 4% | outcome [5] | outcome [6] | outcome [7] | outcome [8]
active: growth inhibition [1] 98% | growth inhibition [4] 98%

O=C(Nc1cccc(CN2CCCN(Cc3ccsc3)CC2)c1)c1ccc(Cl)c(Cl)c1
active: growth inhibition [4] 98%
inactive: growth inhibition [1] 20% | inhibition [2] 36% | inhibition [3] 4% | outcome [5] | outcome [6] | outcome [7] | outcome [8]

CCOC(=O)c1ccc(NC(=O)N(Cc2ccc(-c3ccc(CN4CCNCC4)cc3)cc2)C2CCN(Cc3ccccc3)CC2)cc1
inactive: inhibition [2] 14% | inhibition [3] 3% | outcome [5] | outcome [6] | outcome [7] | outcome [8]
active: growth inhibition [1] 93% | growth inhibition [4] 102%

CCCc1cc(Cc2cnc(N)nc2N)cc(CCC)c1O
inactive: growth inhibition [1] 5% | inhibition [3] 2% | outcome [5] | outcome [6] | outcome [7] | outcome [8]
active: inhibition [2] 64% | growth inhibition [4] 96%
